Tb PYK inh: qHTS of Trypanosoma Brucei Inhibitors; pyruvate kinase (Trypanosoma brucei), Q57TT1; TbPYK enzyme, Kinase-Glo Plus ATP luminescence, 45 min; Potency, µM (titrated, usually from 76.8 µM), hits mostly inhibitors; actives 0.12% (n = 410,000); AID 624173, 2012; active = well fitted curve in the direction sought with a large enough effect; inconclusive = small, poorly fitted or top-dose-only effect, or another doubt; inactive = no such curve, though single readings can be large; an effect the other way counts as inactive or inconclusive; also: nearly all actives have a fitted effect of over 50% in size
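Readout: single end-point luminescence (Kinase-Glo Plus, 10 min). Reaction conditions were TbPYK/substrate plus 130 uM ADP, 45 min at RT, pH 7.2 TEA buffer. No-enzyme wells served as controls, and data were normalized before concentration-response fitting.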
SARS PLpro yeast: qHTS of Yeast-based Assay for SARS-CoV PLP; S. cerevisiae expressing SARS-CoV PLpro, growth rescue; Potency, µM (titrated, usually from 32.9 µM), most hits filed as activators; actives 0.19% (n = 330,000); AID 485353, 2010; also: nearly all actives have a fitted effect of over 55% in size
CHX counter: Cycloheximide Counterscreen for Small Molecule Inhibitors of Shiga Toxin; cell reporter, cycloheximide protein synthesis inhibition counterscreen; AID 2314, 2010; max response, %; actives 12% (n = 300,000); in the data active = max response mostly above about 13%, no sharp cut-off; inactive = mostly below about 14%; also: read at 38.3 µM for the half of the compounds with a filed dose
NS1 inh: qHTS Assay for Inhibitors of Influenza NS1 Protein Function. actives 0.4% (n = 270,000). Potency, µM (top dose mostly 46.1 µM). AID 2326, 2010; also: actives are rising curves; nearly all actives have a fitted effect of over 50% in size
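Growth recovery, yeast-based: influenza A NS1 expressed in S. cerevisiae causes slow growth, and suppressors are detected by OD600. The parent strain without NS1 is used as positive control.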
LmPK inhibitor: qHTS Assay for Inhibitors of Leishmania Mexicana Pyruvate Kinase (LmPK). purified LmPK, Kinase-Glo ATP luminescence, 1 h. Potency, µM (highest dose often 57.5 µM), usual class: inhibitors. Q27686. actives 0.37% (n = 290,000); active = well fitted curve in the direction sought with a large enough effect; inconclusive = small, poorly fitted or top-dose-only effect, or another doubt; inactive = no such curve, though single readings can be large; an effect the other way counts as inactive or inconclusive
Target sequence (Q27686 whole entry, looked up): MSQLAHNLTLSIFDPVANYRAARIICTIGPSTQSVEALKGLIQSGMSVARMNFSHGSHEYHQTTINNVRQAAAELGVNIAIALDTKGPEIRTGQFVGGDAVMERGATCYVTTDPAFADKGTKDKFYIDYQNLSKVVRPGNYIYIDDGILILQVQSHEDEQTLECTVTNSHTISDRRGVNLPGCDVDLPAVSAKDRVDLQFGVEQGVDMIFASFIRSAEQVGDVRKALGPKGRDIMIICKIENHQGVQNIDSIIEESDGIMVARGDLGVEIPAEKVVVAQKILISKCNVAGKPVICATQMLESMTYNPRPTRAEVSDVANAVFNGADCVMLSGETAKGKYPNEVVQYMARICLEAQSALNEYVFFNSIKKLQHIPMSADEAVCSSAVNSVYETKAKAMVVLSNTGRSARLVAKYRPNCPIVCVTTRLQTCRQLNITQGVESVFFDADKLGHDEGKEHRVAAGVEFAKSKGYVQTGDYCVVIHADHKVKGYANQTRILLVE
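Pyruvate kinase activity monitored as ATP production (luciferase luminescence). Conditions: 0.1 nM enzyme, 0.5 mM PEP, 0.1 mM ADP, 1 h, RT; normalized against uninhibited and no-enzyme wells.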
Shiga toxin inh: A qHTS for Small Molecule Inhibitors of Shiga Toxin | actives 9.2% (n = 290,000) | Vero cells, Shiga toxin protein synthesis inhibition reporter | inhibition, % at 38.7 µM; in the data active = inhibition mostly above about 28%, no sharp cut-off; inactive = mostly below about 43%
Of the large screens only hits and unclear results are named; the others gave an inactive call. The sample as a whole holds a higher share of hits than the screen did. Unless noted, calls follow the shape of the full dose curve.

CC(Oc1ccc(Cl)cc1Cl)C(=O)Nc1cccc(O)c1 (centres undefined)	CHX counter 30.8
CC1CCCCC1NC(=O)COc1ccccc1C#N (centres undefined)	none (no result: CHX counter, NS1 inh, LmPK inhibitor, Shiga toxin inh)
C/C(CC(=O)Nc1cccc(C(F)(F)F)c1)=N\NC(=O)c1cnccn1	CHX counter 26, Shiga toxin inh 53
O=C(Nc1ccc(N2CCN(C(=O)c3ccccc3)CC2)cc1)c1cccs1	none
CCc1ccc(OCC(=O)NC(=S)Nc2cccc(CO)c2)c(Br)c1	CHX counter 22
Cc1ccc(Nc2cc(-n3nc(C)cc3C)ncn2)c(C)c1	none
Cc1cccc(NC(=O)CCc2ccccc2)c1C	none
C/C(=N\NC(=O)COc1ccc(C(C)(C)C)cc1)c1ccccc1	none
c1ccc(-c2nc(-c3ccco3)cs2)nc1	Tb PYK inh inconclusive, CHX counter 30, Shiga toxin inh 107
CN(C)/C=N/C(=S)Nc1ccc(Cl)cc1Cl	CHX counter 57, Shiga toxin inh 74
COc1ccc(/C=C2\Oc3ccccc3C2=O)cc1	none (no result: CHX counter, NS1 inh, LmPK inhibitor, Shiga toxin inh)
CCN1CCN(C(=O)Cn2c(-c3cccs3)cc3cc(Cl)ccc32)CC1	none (no result: SARS PLpro yeast, CHX counter, NS1 inh, LmPK inhibitor, Shiga toxin inh)
O=C(CNC(=O)C1CCCCC1)OCC(=O)c1ccc(Br)cc1	CHX counter 41, Shiga toxin inh 56
O=C(NN1C(=O)c2ccccc2NC1c1ccoc1)c1ccccc1 (centres undefined)	none (no result: NS1 inh)
COc1ccc(/C=C/C(=O)c2ccccc2)cc1COc1ccc(F)cc1	none
COc1cccc(/C=N/NC(=O)c2[nH]c(C)c(C(=O)N/N=C/c3cccc(OC)c3)c2C)c1	Shiga toxin inh 73
COc1cccc(NC(=O)COC(=O)c2ccc(C)c(S(=O)(=O)N3CCCCC3)c2)c1	none (no result: CHX counter, NS1 inh, LmPK inhibitor, Shiga toxin inh)
CCc1ccc(CN(Cc2cn[nH]c2-c2ccc(OC)cc2)C(=O)Nc2ccc(C)c(F)c2)cc1	none (no result: SARS PLpro yeast, CHX counter, NS1 inh, LmPK inhibitor, Shiga toxin inh)
CSc1ccccc1OCc1cc(C(=O)N(C)Cc2ccc(C)o2)no1	Tb PYK inh inconclusive, CHX counter 54, Shiga toxin inh 79
COc1ccc(/C=C(\C#N)c2nc(-c3cc4ccccc4oc3=O)cs2)cc1OC	none (no result: SARS PLpro yeast, CHX counter, NS1 inh, LmPK inhibitor, Shiga toxin inh)
Cc1cc(N)c2ccccc2[n+]1CCCCCCCCCCCCCC[n+]1c(C)cc(N)c2ccccc21	none (no result: Tb PYK inh, SARS PLpro yeast, CHX counter, LmPK inhibitor, Shiga toxin inh)
Cc1ccc(CNS(=O)(=O)c2ccc3c(c2)n(C)c(=O)n3C)cc1	none
O=C1NCCc2onc(-c3ccc(Br)cc3)c21	none (no result: SARS PLpro yeast, CHX counter, NS1 inh, LmPK inhibitor, Shiga toxin inh)
C=CCn1c(NC(=O)c2ccccc2)nc2ccccc21	CHX counter 42.7, Shiga toxin inh 52.8
Cc1cccc(-n2ncc3c(N4CCC5(CC4)OCCO5)ncnc32)c1	CHX counter 13
COc1cc2c3c(c1)c(C1=NC(=S)NC1=O)c(O)n3C(C)(C)C=C2C	CHX counter 21
O=C1NC(=O)C(=Cc2ccccc2)N1	none (no result: SARS PLpro yeast, CHX counter, NS1 inh, LmPK inhibitor, Shiga toxin inh)
COc1ccc(-c2cccc(C(=O)NCC(=O)O)c2)cc1	CHX counter 23, Shiga toxin inh 35
CCOC(=O)Cc1nc(-c2ccc(Cl)cc2)n[nH]1	CHX counter 26
Cc1cccc2nc(CSc3nnc4ccccn34)cn12	CHX counter 36, Shiga toxin inh 59 (no result: SARS PLpro yeast)
CCOC(=O)c1ccc(NCc2cccnc2)cc1	CHX counter 15
O=C(COc1ccc(-c2ccccc2)cc1)N1CCN(C(=O)c2cccnc2)CC1	none
N#C/C(=C\Nc1ccc2c(c1)OCCO2)c1nc2ccccc2[nH]1	CHX counter 60.2
CNc1oc(-c2ccccc2)nc1C#N	CHX counter 20, Shiga toxin inh 38
CCC(=O)NC(=S)Nc1ccc(Cl)cn1	none
COc1ccc2c(=O)c(-c3nc(C)cs3)coc2c1	CHX counter 45, LmPK inhibitor inconclusive, Shiga toxin inh 79
C=CCn1c(-c2cccn(Cc3cccc(Cl)c3)c2=O)n[nH]c1=S	Tb PYK inh 8.9µM
CC(=O)N1CCC2(CC1)OC(=O)C(C)=C2C(=O)Nc1cc(C)ccc1C	none (no result: SARS PLpro yeast, CHX counter, NS1 inh, LmPK inhibitor, Shiga toxin inh)
Cn1c(SCc2nc3ccccc3[nH]2)nnc1-c1ccccn1	none (no result: SARS PLpro yeast)
C/C(CC(=O)Nc1ccc(F)cc1)=N\NC(=O)c1ccccn1	none (no result: NS1 inh)
COC(=O)c1cc2c(=O)c3ccccc3oc2nc1C	CHX counter 24, Shiga toxin inh 49
CO[C@H]1OC2O[C@@]3(C)CC[C@H]4[C@H](C)CC[C@@H]([C@H]1C)[C@@]24OO3 (some centres undefined)	none (no result: SARS PLpro yeast, CHX counter, NS1 inh, LmPK inhibitor, Shiga toxin inh)
Cc1cc(NC(=O)Nc2ccc(Cl)c(Cl)c2)no1	none (no result: SARS PLpro yeast, CHX counter, NS1 inh, LmPK inhibitor, Shiga toxin inh)
Cc1ccc(Nc2nc(N)nc(CSC(=S)N3CCOCC3)n2)cc1	CHX counter 46, Shiga toxin inh 96
Cc1ccc(-c2noc(-c3ccno3)n2)cc1	CHX counter 49, Shiga toxin inh 82
S=C(NCc1ccc2c(c1)OCO2)Nc1ccc(-c2nc3ccccc3[nH]2)cc1	CHX counter 32, Shiga toxin inh 62
O=C(COCc1cc(-c2ccc(F)cc2)on1)Nc1cccc(Cl)c1Cl	none (no result: SARS PLpro yeast, CHX counter, NS1 inh, LmPK inhibitor, Shiga toxin inh)
O=C(N/N=C/c1ccc2c(c1)OCO2)c1ccc(COc2cccc3cccnc23)cc1	CHX counter 36, Shiga toxin inh 82
Cc1cccc(-n2c(=O)c3c4c(sc3n3cnnc23)CCCC4)c1	none (no result: SARS PLpro yeast, CHX counter, NS1 inh, LmPK inhibitor, Shiga toxin inh)
COc1cccc(OC)c1C(=O)Nc1ccc(N2CCCC2)cc1	Tb PYK inh inconclusive (no result: Shiga toxin inh)
Cc1cc(C)c2nc(NC(=O)[C@@H](NC(=O)c3cccc(S(=O)(=O)N4CCOCC4)c3)C(C)C)sc2c1	CHX counter 32, Shiga toxin inh 64
CC1CCC(NC(=O)C(=O)Nc2ccc3c(c2)OCO3)CC1 (centres undefined)	CHX counter 57, Shiga toxin inh 116
CC(C)COc1ccc(-c2nnc(-c3ccco3)o2)cc1	CHX counter 30
CC1CCc2nc(/C(C#N)=C/c3cccnc3)sc2C1 (centres undefined)	CHX counter 52, Shiga toxin inh 145 (no result: NS1 inh)
CCN(C(=O)c1ccncc1)c1c(N)n(Cc2ccccc2)c(=O)[nH]c1=O	none (no result: CHX counter, NS1 inh, LmPK inhibitor, Shiga toxin inh)
COc1ccc(C(=O)/C=C/Nc2ccc(S(N)(=O)=O)cc2)cc1OC	CHX counter 14.0
Cc1ccc(-c2csc(NC(=O)c3ccccc3Cl)c2C(=O)O)cc1	CHX counter 23, Shiga toxin inh 40
COc1cccc(-c2nnc(N)o2)c1	CHX counter 10
Cc1nn(-c2cccc(C(=O)O)c2)c(C)c1[N+](=O)[O-]	none (no result: NS1 inh)
CCOC(=O)CNC(=O)CSc1nnc(NC(=O)c2ccc3c(c2)OCO3)s1	CHX counter 12, Shiga toxin inh 22
Cc1ccc2cc3cc(C(=O)N4CCC5(CC4)OCCO5)oc3nc2c1	none
COc1ccc(/C=N/NC(=O)c2ccc(COc3cccc4cccnc34)cc2)cc1O	CHX counter 13, Shiga toxin inh 32

Screening data as filed in PubChem.
